# High-throughput results: PubChem, The Scripps Research Institute Molecular Screening Center
# CHO-K1 Ca antag: counter-screen for M1 antagonists: effect in parental CHO-K1 cells; ATP-induced calcium, Fluo-8 fluorescence; inhibition, % at 3 µM; actives 0.6% (n = 360,000);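 active means inhibition above a per-plate cutoff, the plate's mean sample inhibition plus 3 SD, cut at about 24% in these data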;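 further: 0% = DMSO plus EC80 ATP and 100% = DMSO alone without ATP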
# M1 PAM: human M1 muscarinic receptor positive allosteric modulators, primary screen, CHO-K1 cells, Fluo-8 calcium fluorescence, 1536-well; actives 0.088% (n = 360,000); activation, % at 3 µM; Muscarinic acetylcholine receptor M1 (Homo sapiens), P11229; CHO-K1 hM1, ACh EC20; 0% = ACh EC20, 100% = maximal ACh; in the data active means activation above about 19%, passing the limit was not always enough
# Target sequence (P11229 whole entry, looked up): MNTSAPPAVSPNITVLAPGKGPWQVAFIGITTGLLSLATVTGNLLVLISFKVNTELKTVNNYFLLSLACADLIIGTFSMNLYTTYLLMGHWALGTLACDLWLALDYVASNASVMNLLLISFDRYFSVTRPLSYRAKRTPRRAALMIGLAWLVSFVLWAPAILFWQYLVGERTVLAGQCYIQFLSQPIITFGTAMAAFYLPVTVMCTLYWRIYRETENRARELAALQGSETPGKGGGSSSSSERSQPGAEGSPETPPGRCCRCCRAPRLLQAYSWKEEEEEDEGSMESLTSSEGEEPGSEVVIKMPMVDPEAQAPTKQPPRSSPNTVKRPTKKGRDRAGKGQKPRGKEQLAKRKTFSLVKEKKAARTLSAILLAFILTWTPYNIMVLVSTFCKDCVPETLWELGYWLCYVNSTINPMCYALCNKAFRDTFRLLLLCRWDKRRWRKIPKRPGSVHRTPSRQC
# CHO-K1 Ca ag: counter-screen for M1 agonists: effect in parental CHO-K1 cells | AID 602248, 2012 | actives 0.48% (n = 360,000) | Fluo-8 calcium fluorescence; scaled to maximal ATP response, vehicle zero | activation, % at 3 µM; in the data active means activation above about 15%;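 further: untransfected CHO-K1 host cells lacking M1 receptor as counterscreen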
# CHRM1 antagonist: human M1 muscarinic receptor antagonists, primary screen, CHO-K1 cells, Fluo-8 calcium fluorescence, 1536-well. Muscarinic acetylcholine receptor M1 (Homo sapiens), P11229. CHO-K1 hM1, ACh EC80 antagonist. inhibition, % at 3 µM. actives 1.3% (n = 360,000). AID 588852, 2011;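 active means percent inhibition above its own plate's cutoff, namely the mean of that plate's compound wells plus 3 SD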;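 further: peak over basal fluorescence ratio during 140 s after agonist addition; 0% = ACh EC80 plus DMSO and 100% = DMSO alone without agonist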
# M1 PAM parental: nonselective calcium activators in parental CHO-K1 cells, primary screen, counter-screen for M1 PAM project, cell-based, Fluo-8 calcium fluorescence, full deck, 1536-well. ATP EC20; 0% at ATP EC20, 100% at ATP max. activation, % at 3 µM. actives 0.02% (n = 360,000). AID 602247, 2012;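 active means activation above the run cutoff, the mean activation of all test compounds plus 3 SD, cut at about 40% in these data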;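 further: peak over basal fluorescence ratio in a 140 s read after ATP addition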
# CHRM1 agonist: human M1 muscarinic receptor agonists, primary screen, Fluo-8 calcium fluorescence, CHO-K1 cells, HTS; Muscarinic acetylcholine receptor M1 (Homo sapiens), P11229; CHO-K1 hM1, agonist mode; 0% DMSO, 100% acetylcholine EC100; activation, % at 3 µM; actives 0.33% (n = 360,000); AID 588814, 2011;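 active means activation above the run's mean compound activation plus 3 SD, cut at about 16% in these data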;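 further: peak over basal fluorescence ratio within a 140 s kinetic read after compound addition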
# * marks the source's active call; other numbers are inactive results. The list is not random: actives were taken first. Their share in the collection is about 2.3%.
SMILES,CHO-K1 Ca antag,M1 PAM,CHO-K1 Ca ag,CHRM1 antagonist,M1 PAM parental,CHRM1 agonist
CCN(C(=O)COC(=O)c1ccc2c(c1)OCO2)c1c(N)n(Cc2ccccc2)c(=O)[nH]c1=O,-5,4,0,-16,-13,-1
O=C(C[n+]1ccccc1)N1c2ccccc2Sc2ccccc21,-7,-38,0,100*,-6,-15
Cc1ccc2ccccc2c1C(O)c1ncc(-c2ccc(Cl)cc2)[nH]1 (centres undefined),3,18,1,-5,-2,7
O=C(Nc1cccc(Cl)c1)O/N=C\c1ccncc1,-4,-6,2,-6,-3,2
O=Cc1ccc(OC(=O)CCCCC(=O)Oc2ccc(C=O)cc2)cc1,-13,-6,7,-9,14,1
COc1ccccc1CNC(=O)COc1cccc(-n2cnnn2)c1,-12,5,1,-4,12,-3
CCCOc1ccc(/C(O)=C2/C(=O)C(=O)N(c3ccccn3)C2c2ccc(OC)cc2)cc1C (centres undefined),-9,4,4,-7,14,2
CC1(C(=O)NS(=O)(=O)c2ccccc2Cl)CCN1C(=O)CCc1ccccc1 (centres undefined),-6,0,0,-11,-5,3
COC(=O)c1cc2ccsc2n1Cc1cc(=O)n2ccccc2n1,-3,-37,1,77*,-3,-12
Cc1cc(NS(=O)(=O)c2ccc(NC(=O)c3c(F)c(F)c(F)c(F)c3F)cc2)nc(C)n1,-4,8,1,-12,11,-2
Cc1nc2c(c(=O)c3ccccc3n2C)c(=O)n1C1CCCCCC1,10,2,0,-3,-15,-5
CC(=O)NCCC(=O)N1CCCC(N(C)CCc2ccccc2)C1 (centres undefined),1,-20,0,45*,6,-9
COCCn1nnnc1CN1CCN(C(=O)c2ccco2)CC1,-14,1,1,-7,7,-6
CCc1nnc(NC(=O)CSc2nnc(Cc3cc(=O)[nH]c(=O)[nH]3)n2-c2cccc(OC)c2)s1,1,7,0,-5,12,-5
CC(=O)Oc1ccc(C(=O)Nc2cc(C)on2)cc1,-6,9,0,-20,14,-1
O=C(Nc1cccc(S(=O)(=O)Nc2ccc(Cl)cc2)c1)c1ccc(Cl)nc1,28*,-15,14,29*,-2,1
CCCCN(C)CCNC(=O)CN1C(=O)CSc2ccc(S(=O)(=O)N3CCOCC3)cc21,-17,-18,0,42*,0,-6
O=C(C1CCN(S(=O)(=O)c2cccc3cccnc23)CC1)N1CCn2c1nc1ccccc12,-3,-1,2,11,10,43*
CN(C)S(=O)(=O)c1ccc(Cl)c(NC(=O)COC(=O)/C=C/c2cnc3ccccc3n2)c1,-14,3,1,-8,12,-1
COC(=O)Cc1ccc(OC2(C)CCN(Cc3ccccc3)C2)cc1 (centres undefined),-10,-26,1,53*,16,-6
COc1ccc(C2CC(c3cccs3)=NN2C(=O)CSc2nnnn2C)cc1OC (centres undefined),6,-6,15*,8,8,-3
CC1(C)CC2(OC2c2ccccc2[N+](=O)[O-])C(=O)c2ccccc21 (centres undefined),-9,-1,1,-9,11,-3
O=C(NCc1cccc(Cl)c1)c1cc(=O)[nH]c2ccccc12,2,0,1,7,-10,-4
CC1(C(=O)Nc2ccc3c(c2)OCCO3)CCC(=O)N1CCOc1ccccc1 (centres undefined),7,2,1,-1,10,-5
COc1cc(-c2noc(C)c2-c2ccc3[nH]ccc3c2)cc(OC)c1OC,-11,3,2,7,2,-2
SMILES,CHO-K1 Ca antag,M1 PAM,CHO-K1 Ca ag,CHRM1 antagonist,M1 PAM parental,CHRM1 agonist
Cc1nnc(N2CCCC(C(=O)NCc3ccc(OC(C)C)cc3)C2)c2nn(-c3ccccc3)c(C)c12 (centres undefined),-22,-20,-1,41*,12,-6
CCCCCCN1C[C@H](n2cc(-c3ccc(F)cc3)nn2)[C@@H](O)C[C@@H]1c1ccc(C)cc1,-9,-10,1,19*,13,3
O=C(c1ccc2c(c1)OCO2)C1CCCN(Cc2cccc(C(F)(F)F)c2)C1 (centres undefined),-2,-24,0,63*,-1,-7
Cc1noc(C)c1CSCC(=O)Nc1cc(C(F)(F)F)ccc1N1CCOCC1,-12,6,1,-10,9,-4
O=S(=O)(O)c1cc(O)ccc1O,0,-9,1,-24,5,35*
O=C(COc1ccccc1C(=O)O)Nc1nc2ccc([N+](=O)[O-])cc2s1,11,-10,13,26*,4,4
CC(C)(C)NC(=O)CSc1nnc(-c2ccncc2)o1,25*,4,0,-3,1,-3
COc1ccc(OC)c(S(=O)(=O)n2nnc3ccccc32)c1,-3,4,0,-5,10,-3
Cc1ccc(OCC(=O)NNC(=O)C2CC(=O)N(c3ccc4c(c3)OCCO4)C2)cc1 (centres undefined),12,11,2,-7,-6,-4
COc1ccc(C(=O)Nc2ccnn2C2CCN(C(=O)C3CCOC3)CC2)cc1 (centres undefined),-6,13,2,-13,13,-1
COC(=O)C[C@H]1C[C@@H]2c3cc(NC(=O)CN(C)C)ccc3O[C@@H]2[C@H](CO)O1,-11,9,1,-19,17,-1
Cc1ccc(N(C(=O)CNC(=O)c2cccs2)C(C(=O)NC2CCCC2)c2ccncc2)cc1 (centres undefined),-16,10,0,-12,-14,1
C[C@H](CO)N1C[C@H](C)[C@@H](CN(C)S(C)(=O)=O)Oc2ccc(NC(=O)Cn3cnnn3)cc2C1=O,2,10,0,-14,-4,-2
O=C1Nc2ccccc2/C1=C/c1ccccc1Cl,-17,2,1,-11,-13,-4
C/C=C1\NC(=O)[C@H](C)NC(=O)[C@@H](NC(=O)[C@H](Cc2ccc(O)cc2)NC(=O)[C@@H](NC(=O)/C(C)=C/C)C(C)C)[C@@H](C)OC(=O)[C@H](CC(C)C)NC(=O)[C@@H](CCC(=O)O)NC1=O,-6,11,0,-38,5,0
CC(C)CN1CCC(=O)N(CCSc2ccccc2)CC1,10,0,0,5,-20,34*
COc1cccc(-c2cc(C(=O)Nc3ccc(N(C)C(C)=O)cc3)c3cc(Br)ccc3n2)c1,3,-13,3,34,8,-3
COc1ccc(C(CNc2nc(-c3cccnc3)nc3ccccc23)N(C)C)cc1 (centres undefined),4,-31,3,33*,4,-11
